Consider 104 compounds from PubChem BioAssay AID686978 (National Center for Advancing Translational Sciences (NCATS), 2013).

In all, about 420,000 compounds went through this assay and about 64,000 (15%) were called active. About 27% were inconclusive and are not listed. The call rests on the fitted dose curve; in most records, active means well fitted inhibition curve with a large enough effect; inconclusive means small, poorly fitted or top-dose-only effect; inactive means flat fitted curve, though single readings scatter. Only a sample is shown. Entries that show only a call come without a potency.
Potency means the concentration at half of the fitted maximal effect.

This assay can be described thus: qHTS for Inhibitors of human tyrosyl-DNA phosphodiesterase 1 (TDP1): qHTS in cells in absence of CPT. Further: nearly all actives have a fitted effect of over 55% in size. The note with it: DT40 Tdp1-/- hTDP1 cells, no CPT, ATP luminescence, 48 h; activity change, negative = growth inhibition: at 46.2 µM (top of the series). In outline: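 Seeded 400 DT40-hTDP1 cells/well (vehicle DMSO, no 20 nM CPT); pinned compounds; ≥48 hr at 37 °C; CellTiter-Glo luminescence as viability measure.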
(qHTS replaces the single test concentration by a dilution series.)
`COc1ccccc1OCC(=O)O/N=C(\N)c1ccccn1`: the Potency entry was “inactive”. Regarding `Cc1cccc(CC(=O)N2CCN=C2SCc2ccc([N+](=O)[O-])cc2)c1`, the Potency is 16.4 µM (active).

In the case of `O=S(=O)(c1cccc(C(F)(F)F)c1)N1CCN(c2nc(-c3cccs3)nc3ccccc23)CC1`, the Potency result was “inactive”.

On to `Cc1cccc(-n2ncc(C(=O)N3CCN(c4ccc(Cl)cc4)CC3)c2C2CCN(C(=O)OC(C)(C)C)CC2)c1`, for which the Potency was 9.2 µM (active).

Take `O=C(C[C@@H]1C/C=C\CCC(=O)OC[C@@H]2CCCN2C1=O)NCCO`: the Potency entry is “inactive”.

Take `O=C(CCNS(=O)(=O)c1ccccc1)NCCSc1ccc(Br)cc1`: the Potency result was “inactive”. The result for `CCN(CC)P(=O)(/C(Cl)=C\Nc1c(C)n(C)n(-c2ccccc2)c1=O)N(CC)CC` reads “inactive”; that for `O=c1c(-c2ccccc2)cnc2n1CCS2`, “inactive”. Regarding `C/C(=N\NS(=O)(=O)c1cccc([N+](=O)[O-])c1)c1cc2ccccc2o1`, the Potency entry is “inactive”.

In the case of `CCOc1cc(C(=O)O)ccc1OCCOc1ccccc1`, the Potency entry is “inactive”.

As to `O=C(CCCl)Nc1ccc(S(=O)(=O)NCc2ccco2)cc1`, the Potency result was “inactive”. The result for `Cc1ccc(Nc2nc3ccccc3nc2-n2nc(C)cc2C)c(Cl)c1` reads “inactive”; that for `CC1CN(/C=C/C(=O)C(F)(F)F)CC(C)O1` (centres undefined), “inactive”; that for `Cc1cc(NC(=O)COC(=O)/C=C/c2ccc(C)o2)no1`, “inactive”. Under `CC1Cc2[nH][nH]c(=O)c2C(C2CC2)O1` (centres undefined) stands “inactive”. In the case of `CS(=O)(=O)N(CC(=O)Nc1ccc(F)cc1)C1CCCCC1`, the Potency result is “inactive”.

`N#C[C@]1(S(=O)(=O)c2ccccc2)C[C@@H]2ON=C(c3cccc(Br)c3)[C@@H]2C1`: the Potency was 6.51 µM (active). Consider `N#CCCn1cnc2ccccc21`, for which the Potency result is “inactive”.

As to `Cc1cc(-c2ccc(C)c(S(=O)(=O)Nc3ccc(S(N)(=O)=O)cc3)c2)on1`, the Potency result is “inactive”. Under `O=NN(CCCl)C(=O)NCCc1cccc[n+]1[O-]` stands “inactive”; under `O=C(COc1ccc(S(=O)(=O)N2CCCC2)cc1[N+](=O)[O-])N1CCCCC1`, “inactive”; under `CC(=O)Nc1nc(N(C)C)nc(N(C)C)n1`, “inactive”. Under `O=C(COC(=O)Cc1ccccc1F)NNC(=O)c1ccc(Cl)cc1` stands “inactive”; under `CCC1(C)Cc2c(sc3nc(SC)nc(N)c23)CO1` (centres undefined), “inactive”; under `Cc1nnc(SCC(=O)Nn2cnnc2)s1`, “inactive”. For `COc1cccc2c1CCC(NC(C)=O)C2=O` (centres undefined), the Potency entry was “inactive”. The result for `O=C(CSc1n[nH]c(-c2cccnc2)n1)Nc1ccc(Cl)cc1` reads “inactive”. Under `Cc1ccc(S(=O)(=O)N2C3C=CC(C3)C2C(=O)O)cc1` (centres undefined) stands “inactive”; under `COc1ccc(CNC(=O)C(=O)NCC2OCCN2C(=O)c2ccc(OC)cc2)cc1` (centres undefined), “inactive”; under `O=C(O)c1cscn1`, “inactive”.

Consider `COCCN(C(=O)c1ccccc1F)c1c(N)n(Cc2ccccc2)c(=O)[nH]c1=O`, for which the Potency result is “inactive”. Consider `CCOC(=O)c1c(NC(=O)CSc2nnc(CNc3ccc(C)cc3C)o2)sc(C)c1C`, for which the Potency result was “inactive”.

Consider `CCOC(=O)[C@]12CCC=C1N(Cc1ccco1)C(=O)[C@H](CC(=O)N1CCSCC1)C2`, for which the Potency result is “inactive”. Regarding `COCCn1c(-c2ccc(OC)c(OC)c2)nc2ccccc21`, the Potency entry is “inactive”. The result for `CCCN(CCc1ccccc1)C1CCc2c(O)cccc2C1` (centres undefined) reads 11.6 µM (active).

As for `COc1ccc(CCNS(=O)(=O)c2ccc(F)cc2)cc1OC`, the Potency entry is “inactive”.

Regarding `CC(C)(C)NS(=O)(=O)c1ccc(NC(=O)NC2CCCCC2)cc1`, the Potency entry is “inactive”. The result for `COC(=O)Cc1ccc(OCC(=O)NC2CCCC2)cc1` reads “inactive”. In the case of `Oc1ccccc1-c1nc2ccc(Cl)cn2c1Nc1ccc2c(c1)OCCO2`, the Potency is 23.1 µM (active). As to `CC(=O)N1CSCC1C(=O)O` (centres undefined), the Potency entry is “inactive”. As to `NS(=O)(=O)c1ccc(CCNC(=O)NC2CCCCC2)cc1`, the Potency result is “inactive”. With `COc1ccc(S(=O)(=O)N2CCCCCC2)cc1NC(=O)Cc1ccc(OC)c(OC)c1`, the Potency entry was “inactive”. In the case of `CN(C(=O)c1cccc(NC(=O)C2CCN(C(=O)OC(C)(C)C)CC2)c1)C1CCC1`, the Potency entry was “inactive”. The result for `Cc1[nH]c2c(C(=O)N3CCCC(CCC(=O)NCc4ccccc4F)C3)cccc2c1C` (centres undefined) reads 20.6 µM (active); that for `COC(=O)NNC(=O)C1CCC(C)CC1` (centres undefined), “inactive”. The result for `CCOc1ccc(C(=O)NC(=S)Nc2ccc(N3CCOCC3)c(Cl)c2)cc1[N+](=O)[O-]` reads 8.2 µM (active); that for `CC(Nc1nc(N2CCOCC2)nc2ccccc12)c1ccccc1` (centres undefined), 18.4 µM (active).

On to `Cc1cc2c(cc1C)N(C(=O)CN1C(=O)c3ccccc3C1=O)C(C)(C)c1ssc(=S)c1-2`, for which the Potency is 25.9 µM (active). Under `Cc1cccc(NC(c2cccc(F)c2)c2ccc3ccc(C)nc3c2O)n1` (centres undefined) stands 5.8 µM (active); under `Cc1c(CCC(=O)N[C@@H](CC(C)C)C(=O)O)c(=O)oc2c(C)c3oc4c(c3cc12)CCCC4`, “inactive”; under `Cc1ccc(Cn2cc(CN3CC(N4CCN(C)CC4)CS3(=O)=O)nn2)cc1` (centres undefined), “inactive”. Under `CC1=CC(C)(C)Nc2ccc(OC(=O)CN3C(=O)C4CCCCC4C3=O)cc21` (centres undefined) stands 2.31 µM (active); under `CCCc1ccc(C(O)c2ncc(-c3cccc(OC)c3)[nH]2)cc1` (centres undefined), 20.6 µM (active). With `COc1ccc(S(=O)(=O)Nc2ccc3c(c2)OCO3)cc1Cl`, the Potency entry was “inactive”. For the compound `CC(C)(C)Cc1c(C2CCCCC2)nc2ccc(Br)cn12`, the Potency entry was “inactive”.

In the case of `COc1ccc(F)c(CN2CCC3(CCC(CNC(=O)c4ccn(C)n4)O3)CC2)c1` (centres undefined), the Potency entry is “inactive”. The result for `COc1ccc(N2C(=O)CC(Sc3n[nH]c(-c4ccc(C)cc4)n3)C2=O)cc1` (centres undefined) reads 10.3 µM (active); that for `CCn1c2ccccc2c2cc(NC(=O)CNC)ccc21`, “inactive”; that for `OCC(O)CN(c1ccccc1)c1ccccc1` (centres undefined), “inactive”. Take `O=C(O)c1ccc(NC(=O)c2ccc(COc3ccc(Cl)cc3)o2)cc1`: the Potency result is “inactive”. Under `O=C(OCC(=O)c1cccs1)c1ccc([N+](=O)[O-])o1` stands “inactive”; under `CC(=O)OCC1(O)CC23CCC4c5ccoc5CCC4(C)C2CCC1C3` (centres undefined), 14.6 µM (active); under `CC1=NN(C(=O)Cc2ccc(C)cc2)C(O)(c2cccnc2)C1` (centres undefined), “inactive”. Under `COc1cc(Cl)c(C)cc1NC(=O)CSc1nnc(CN2CCCC2)o1` stands “inactive”; under `N#Cc1ccc(CSc2nnc3ccccn23)cc1`, “inactive”.

Consider `O=C(CCc1ccccc1)Nc1cccc(-c2nnc(-c3ccco3)o2)c1`, for which the Potency was 16.4 µM (active). As to `O=S1(=O)CCN(Cc2ccccc2Cl)CC1`, the Potency result is “inactive”. Under `COC(=O)C1=C(O)/C(=C/c2ccc(OCC(=O)Nc3ccccc3)cc2)N=C1C` stands “inactive”. Consider `CN1CCN(S(=O)(=O)c2ccc(NC(=S)NC(=O)C3CC3)cc2)CC1`, for which the Potency entry is “inactive”. Under `Clc1ccc(Nc2ccc3ccccc3n2)cc1` stands “inactive”; under `CNc1nc(-c2ccccc2OC)nc2ccccc12`, 7.31 µM (active); under `COC(=O)[C@]12CCCCC=C1N(CCC1=CCCCC1)C(=O)[C@H](CC(=O)NCC1CCCCC1)C2`, 23.1 µM (active).

As for `Cc1ccc(S(=O)(=O)N(CC(=O)N2CCc3ccccc3C2)c2cccc(Cl)c2)cc1`, the Potency was 20.6 µM (active). In the case of `Cc1cccc(N=C2NC(=O)/C(=C/c3cn(C)c4ccccc34)S2)c1`, the Potency is 16.4 µM (active).

For the compound `CCOc1cc(/C=N/NC(=O)OC)ccc1OCCSc1ccc(Cl)cc1`, the Potency result was “inactive”. The result for `Cc1cccc(C)c1OC(=O)CSc1nnc(-c2ccccc2)o1` reads “inactive”; that for `COc1cc2c(C(=O)N(C)c3cc(Cl)ccc3OC)cn(C)c(=O)c2cc1OC`, “inactive”; that for `O=C(NCC(=O)N1CCN(c2ccccc2F)CC1)c1cccs1`, “inactive”. Under `NS(=O)(=O)c1ccc(NC(=S)NC(=O)c2cccnc2)cc1` stands “inactive”. Turning to `CN(Cc1ccc(F)cc1Cl)S(=O)(=O)c1cccs1`, the Potency entry is “inactive”. Regarding `CCn1c2ccccc2c2nnc(N3CCN(c4cc(C)ccc4C)CC3)nc21`, the Potency result is “inactive”. The result for `CCOC(=O)CNC(=O)CSc1ncccc1-c1nc2ccccc2[nH]1` reads “inactive”; that for `Cc1cccc(NC(=O)CCN2CC(C)CC(C)C2)c1` (centres undefined), “inactive”. Under `CC(=O)c1sc(NC(=O)c2ccc(C)cc2)nc1C` stands “inactive”; under `O=c1[nH]c(CSc2ncc(-c3ccc(F)cc3)n2Cc2ccco2)nc2ccccc12`, 20.6 µM (active); under `O=C(Nc1cccc([N+](=O)[O-])c1)Nc1ccc(Cl)cn1`, “inactive”. Under `O=C(O)CCCCCCCCc1cn(CN2C(=O)c3ccccc3C2=O)nn1` stands “inactive”; under `O=C(OCC(=O)N1CCN(C(=O)c2ccco2)CC1)c1cccc(O)c1`, “inactive”; under `Cc1cc(C)nc(NC2=NCC(=O)N2c2ccc(Cl)cc2)n1`, “inactive”.

Consider `COc1ccc(OC)c(S(=O)(=O)NCCC(C)C)c1`, for which the Potency entry was “inactive”. On to `COc1ccc(CC2c3cc(OC)c(OC)cc3CC[N+]2(C)CCC(=O)OCCCCCOC(=O)CC[N+]2(C)CCc3cc(OC)c(OC)cc3C2Cc2ccc(OC)c(OC)c2)cc1OC` (centres undefined), for which the Potency was 13 µM (active). The result for `CCOC(=O)C1CCN(C(=O)C2(NC(=O)Nc3cccc(F)c3)CCCCC2)CC1` reads “inactive”; that for `O=C(Nc1cccc(Br)c1)c1ccc2snnc2c1`, “inactive”.

Take `O=[N+]([O-])c1cccc(/C=N/Nc2ncc(Br)cn2)c1`: the Potency result was “inactive”. `CCOc1ccc(C2c3[nH]c4ccccc4c3CCN2Cc2cn(CC)nc2C)cc1` (centres undefined): the Potency entry was “inactive”.

With `Cc1cc(C)cc(C(=O)NC2C(=O)N3C(C(=O)O)=C(CSc4nnc(C)s4)CSC23)c1` (centres undefined), the Potency entry was “inactive”. Under `Cc1ccc(Oc2nc(-c3ccccn3)nc3ccccc23)cc1` stands 18.4 µM (active); under `CCOC(=O)C1CCCN(S(=O)(=O)c2ccc(-n3cnnn3)c(C)c2)C1` (centres undefined), “inactive”. For `CC(=O)c1ccc(OCCN2CCOCC2)cc1`, the Potency result was “inactive”. For `Cc1ccc(CNC(=O)CCNS(=O)(=O)c2ccc3c(c2)oc(=O)n3C)cc1`, the Potency result was “inactive”. With `CCOc1ccc(OCC)c(NC(=O)CCS(=O)(=O)c2ccc(C)cc2)c1`, the Potency entry was “inactive”.

With `c1ccc2c(Nc3ccncc3)nc(-c3ccoc3)nc2c1`, the Potency is 20.6 µM (active). The result for `CCOc1ccccc1NC(=O)CCS(=O)(=O)c1cccc2nsnc12` reads “inactive”. As for `O=C(/C=C/c1ccccc1[N+](=O)[O-])NCC1CCCO1` (centres undefined), the Potency entry was “inactive”.
